Compound activity from PubChem BioAssay.
This is a sample that favours compounds with a hit; in the whole collection about 27% have one here.
CYP2C19 inh: blockers of cytochrome P450 2C19 activity – biochemical, luminescence, ADME assay, primary screen; P33261; CYP2C19 Supersomes, luciferin-H EGE luminescence, 30 min; inhibition, % at 5 µM; 21% of 96,000 active; AID 778, 2007;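 active = CYP2C19 inhibition above a set limit at 5 µM in the primary screen, cut at about 50% in these data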;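 also: plate controls were negative control wells for no effect and 2.5 mM tranylcypromine positive control for full effect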
Target sequence (P33261 whole entry, looked up): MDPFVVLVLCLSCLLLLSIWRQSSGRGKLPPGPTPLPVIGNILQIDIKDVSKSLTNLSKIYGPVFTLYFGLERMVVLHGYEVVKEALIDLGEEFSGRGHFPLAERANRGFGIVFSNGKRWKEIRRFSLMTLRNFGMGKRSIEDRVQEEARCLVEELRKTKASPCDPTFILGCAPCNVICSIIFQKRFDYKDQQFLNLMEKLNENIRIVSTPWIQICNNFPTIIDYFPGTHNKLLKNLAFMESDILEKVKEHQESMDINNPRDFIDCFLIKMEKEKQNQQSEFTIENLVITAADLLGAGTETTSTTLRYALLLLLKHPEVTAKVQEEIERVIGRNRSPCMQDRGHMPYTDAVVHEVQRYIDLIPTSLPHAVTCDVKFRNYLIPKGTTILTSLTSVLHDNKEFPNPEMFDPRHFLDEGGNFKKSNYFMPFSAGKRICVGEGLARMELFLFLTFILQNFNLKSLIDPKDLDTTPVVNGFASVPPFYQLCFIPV
CYP2C9 activ: human CYP2C9 activators, primary screen, biochemical, luminescence; Cytochrome P450 2C9 (Homo sapiens), P11712; recombinant CYP2C9, luciferin-H conversion; stronger effect = higher value; factor 1 = untreated enzyme, 0 = blocked; activation factor at 5 µM; 1.4% of 96,000 active;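 active = activation factor of 2 or more for CYP2C9 at a 5 µM dose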;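 also: 0 = sulfaphenazole-blocked wells and 1 = vehicle-only wells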
Cav3 T inh: Cav3.2 calcium influx blockers – cell-based, Fluo-4 calcium fluorescence, FDSS, MLSMR library, primary screen. Voltage-dependent T-type calcium channel subunit alpha-1H (Homo sapiens), O95180. Cav3.2-expressing cells; stronger effect = lower value. B-score at 10 µM. 4% of 100,000 active;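 active = single-dose well whose peak fluorescence ratio is a statistical outlier from its plate by either plate-standardised score or position-corrected B-score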
CYP2C19 activ: human CYP2C19 activators, primary screen, biochemical, luminescence; 96,000 tested, under 10 active; AID 1025, 2008; Cytochrome P450 2C19 (Homo sapiens), P33261; activation factor at 5 µM; recombinant CYP2C19, luciferin-H EGE luminescence; stronger effect = higher value; 0 = fully inhibited enzyme, 1 = untreated enzyme;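 active = activation factor of at least 2 at 5 µM in the primary screen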;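 also: 0 = wells with 2.5 mM tranylcypromine and 1 = vehicle-only wells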
CYP2C9 inh: blockers of cytochrome P450 2C9 activity – biochemical, luminescence, ADME assay, primary screen | CYP2C9 Supersomes, luciferin-H conversion | inhibition, % at 5 µM | 20% of 96,000 active | AID 777, 2007;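 active = blocking of liver enzyme CYP2C9 beyond about 50% at 5 µM, limit read from the data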
Pyk2 oligo antag: antagonists of Pyk2 self-association, primary screen, Q293 cells, FERM NanoBiT luminescence, HTS; Protein-tyrosine kinase 2-beta (Homo sapiens), Q14289; stronger effect = lower value; z-score (the deposit names both 25 µM and 10 µM); 0.83% of 99,000 active;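 active = Z-score of -3 or lower, scaled per plate to the spread of control and sample wells; inactive = z-score above -3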;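 also: negative z-score means lost luminescence so less FERM oligomerization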
Numbers without * were called inactive; · = not tested or not shown.

SMILES | CYP2C19 inh | CYP2C9 activ | Cav3 T inh | CYP2C19 activ | CYP2C9 inh | Pyk2 oligo antag
CCOC(=O)c1c(NC(=O)CN2CCCCC2)sc2c1CCN(C(=O)OCC)C2 | 65* | 0.5 | -2.8 | 0.3 | 47 | -1.2
CCOC(=O)c1ccc(NC(=O)C(=O)NCC2CCCO2)cc1 (centres undefined) | 18 | 0.8 | 0.79 | 0.8 | 16 | 1.1
Cc1cc(O)c2c(-c3ccccc3)cc(=O)oc2c1 | 52* | 0.2 | -0.14 | 0.5 | 76* | -2
CCCCN(CCCNC(=O)c1ccc2nc(N3CCOCC3)sc2c1)Cc1ccccc1 | 8 | 1 | 0.84 | 0.9 | 0 | 0.24
Cc1nn(-c2ccccc2)c2sc(C(=O)O)cc12 | -3 | 1.2 | -0.64 | 1 | -16 | 0.47
O=C(CN1CCN(Cc2ccccc2F)C1=O)NCc1ccco1 | 0 | 1 | 0.89 | 1 | 0 | -0.29
CCOc1ccccc1-n1c(SCC(=O)NC(C)CC)nnc1-c1ccoc1C (centres undefined) | -1 | 0.8 | 0.95 | 1 | 16 | -0.12
CCc1cc2c(SCC(=O)c3ccccc3)ncnc2s1 | · | · | -0.6 | · | · | 0.73
COc1ccc(C)cc1Cn1c(S(C)(=O)=O)nc2ccccc21 | 98* | 0.4 | -1.1 | 0 | 62* | -1.8
CCC(=O)c1cc(F)c(N2CCN(S(=O)(=O)c3ccc(C)cc3)CC2)cc1C | 43 | 0.4 | -0.62 | 0.6 | 59* | -1.3
O=c1cc(-c2ccccc2Cl)oc2c(NS(=O)(=O)c3cccs3)ccc(O)c12 | · | · | -2.7 | · | · | ·
Cc1ccc([N+](=O)[O-])cc1-c1ccc2cccc(C)c2n1 | 16 | 1 | -1.1 | 0.8 | -5 | -0.15
Cc1csc(NC(=O)CSc2nnc3ncccn23)n1 | 15 | 0.9 | -0.13 | 0.8 | 5 | 1.3
CCn1nnc(-c2ccccc2NC(=O)C(F)(F)F)n1 | 70* | 0.7 | -0.4 | 0.3 | 26 | 1.1
Cc1csc(SCC(=O)c2cc(C)n(Cc3cccs3)c2C)n1 | 84* | 0.5 | -4* | 0.2 | 50* | 0.01
COc1ccc(CNC(=O)CSc2nc3nc(C)cc(C)n3n2)cc1 | 20 | 0.4 | 0.25 | 0.8 | 61* | -0.27
COc1ccc(N2CCN(C(=O)Cc3cccs3)CC2)cc1 | 54* | 0.7 | -0.018 | 0.5 | 34 | 0.62
COc1cccc2c(=O)n(CC(=O)Nc3ccccc3)ccc12 | 10 | 0.8 | -0.028 | 0.9 | 16 | ·
CCc1c(C)nc2ncnn2c1NCCc1ccccc1 | 64* | 0.6 | 0.38 | 0.4 | 43 | -1
O=S(=O)(c1cccc(S(=O)(=O)N2CCC(Cc3ccccc3)CC2)c1)N1CCOCC1 | · | · | -5.9* | · | · | -0.81
CCc1ccccc1NC(=O)CSc1nnc([C@H](CCSC)NC(=O)OC(C)(C)C)o1 | 51* | 0.4 | -2.7 | 0.5 | 65* | 0.14
CCN1C(=O)NC(c2cccnc2)C(C(=O)OC)=C1C (centres undefined) | 0 | 1 | 0.4 | 1 | 1 | 0.8
COC(=O)c1ccc(CSc2nc(-c3ccco3)cc(C(F)(F)F)n2)o1 | 34 | 0.3 | -0.44 | 0.7 | 75* | 0.28
Cc1ccc(C)c(/C=N/NC(=S)NCCc2ccccc2)c1 | 0 | 0.9 | -0.29 | 1 | 9 | 0.32
CCOC(=O)C[C@H]1c2cc(F)ccc2S(=O)(=O)N1c1cccc(OC)c1 | · | · | 0.12 | · | · | ·
SMILES | CYP2C19 inh | CYP2C9 activ | Cav3 T inh | CYP2C19 activ | CYP2C9 inh | Pyk2 oligo antag
O=C(CSc1nc2cccnc2n1Cc1ccccc1)NC1CCCCC1 | · | · | -2.7 | · | · | -0.99
CC(C)c1ccc(NC(=O)CSc2nnc(-c3ccccn3)n2C)cc1 | 15 | 0.6 | · | 0.9 | 40 | -0.58
COCCCn1c(Cc2csc(Nc3cccc(Cl)c3)n2)nnc1SCC(=O)OC | 87* | 0.2 | -0.23 | 0.1 | 80* | 0.73
N#Cc1c(NCCN)nc(-c2ccco2)c2c1CCCC2 | 10 | 0.8 | 0.15 | 0.9 | 24 | 0.55
O=C1C2C3CCCC3=C3CCCC3C2C(=O)N1c1ccccc1 (centres undefined) | 33 | 0.7 | 0.00037 | 0.7 | 35 | 0.26
O=C(Cc1c[nH]c2ccccc12)NCc1ccc2c(c1)OCO2 | 94* | 0.5 | -1.9 | 0.1 | 53* | -0.65
CCOc1ccc(-n2cnnn2)cc1S(=O)(=O)NCCc1ccc(OC)c(OC)c1 | 10 | 0.9 | -0.009 | 0.9 | 7 | 0.68
COc1ccc(S(=O)(=O)NC(CC(=O)NCc2ccco2)c2ccco2)cc1 (centres undefined) | 23 | 0.9 | · | 0.8 | 10 | -0.41
CCOc1ccc(NC(=O)CSC(N)=O)cc1 | 17 | 0.7 | -4.7* | 0.8 | 30 | 0.09
COc1cc(C(=O)OC2CC3CCC2(C)C3(C)C)ccc1OC(C)=O (centres undefined) | · | · | -1.2 | · | · | ·
O=C(c1ccc2ccccc2c1)N1CCN(c2ccccc2)CC1 | 62* | 1.1 | -2.4 | 0.4 | -9 | 0.01
CC(C)N(C(=O)CSc1nnc(Cn2nnc3ccccc32)n1C)C(C)C | -12 | 1.4 | 0.0082 | 1.1 | -41 | 0.17
CCNC(=O)Cn1c(=O)c2c(ncn2Cc2ccccc2)n(Cc2ccccc2)c1=O | 89* | 0.9 | 1.4 | 0.1 | 13 | -0.31
O=C1c2ccccc2C(=O)N1CN(C(=O)COc1ccccc1)c1ccccc1 | 58* | 0.7 | 0.029 | 0.4 | 30 | 0.62
Cc1cccc2nc(CSc3nnc4ccccn34)cn12 | 13 | 1.1 | -0.21 | 0.9 | -10 | 1.2
COc1cc(OC)c(NC(=O)CCc2nc(-c3ccc(C)cc3)no2)cc1Cl | 48 | 0.2 | 1.5 | 0.5 | 78* | -0.52
O=C(NCCc1ccccc1)c1ccccc1NS(=O)(=O)N1CCCC1 | 89* | 0.1 | -0.77 | 0.1 | 86* | -1.4
CCOC(=O)c1[nH]c2c(c1C)C(=O)CC(c1ccc(F)cc1)C2 (centres undefined) | 15 | 0.1 | -2.1 | 0.9 | 88* | ·
CCCCc1nc2ccccc2c(=O)n1NC(=O)c1c(O)c2cccc3c2n(c1=O)CCC3 | 8 | 0.5 | · | 0.9 | 53* | ·
c1ccc2c(c1)C(=Nn1cnnc1)c1ccccc1-2 | 44 | 0.8 | -0.013 | 0.6 | 23 | 0.44
CN1CCc2nc(SCC(=O)Nc3ccc(Cl)cc3)c(C#N)cc2C1 | · | · | 1.2 | · | · | 0.69
COC(=O)CSc1[nH]c(=O)cc(C)c1C#N | -11 | 1 | -0.5 | 1.1 | 2 | 0.53
CC(C)N(CCc1ccncc1)C(=O)Nc1ccc(F)cc1 | 97* | 0.1 | -0.29 | 0 | 87* | ·
Cc1cc(C)n(-c2cc(N3CCN(C(=O)c4ccccc4C)CC3)ccc2[N+](=O)[O-])n1 | · | · | 1.4 | · | · | -0.9
CCOC(=O)c1ccccc1NC(=O)c1cccc2c1C(=O)N(C1CCN(C(=O)OCC)CC1)C2 | 43 | 0 | 0.72 | 0.6 | 96* | ·
